We go through 34 compounds from PubChem BioAssay.

SMILES strings stand for the structures. “And” between values parts separate entries of the source, which are not always exact repeats. Equal values may be shown once. Some structures have more than one record in an assay (separate samples or runs), and their calls can disagree. The source made the active and inactive calls.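 How the source made its calls, unless noted: active means mean z-score across replicates of 1.96 or higher in either the MELAS or the Rieske mutant cell line; inactive means the rest.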

The first assay is described as follows: modifiers of HSF1 nuclear foci, imaging, Selleck Cancer Library (AID 1347162; in the data active means plate-normalised HSF1 focus index below about 0.46). The note with it: human cells, at 10 µM; SSMD: measured here: HSF1 foci SSMD mean; cell count: measured here: cell number; plate-normalised HSF1 focus index: stronger effect = lower value.
For the compound `CCn1c(-c2nonc2N)nc2cnc(Oc3cccc(NC(=O)c4ccc(OCCN5CCOCC5)cc4)c3)cc21`, the cell count was 7080, the SSMD was 0.629 and the plate-normalised HSF1 focus index was 1.04 (inactive).

In the case of `NC(=O)c1ccc(-c2nc(-c3ccc4c(c3)OCO4)c(-c3ccccn3)[nH]2)cc1`, the SSMD was 0.986, the plate-normalised HSF1 focus index was 1.06 (inactive) and the cell count was found to be 7590.

For the compound `CN(C)CCOc1ccc(-c2nc(-c3ccc4c(c3)CC/C4=N\O)c(-c3ccncc3)[nH]2)cc1`, the cell count was 7550, the plate-normalised HSF1 focus index is 1.1 (inactive) and the SSMD amounted to 1.6.

The nature of another assay: survival rescue of mitochondrial mutant cells in low glucose, primary screen, MELAS cybrids, Rieske KO mouse fibroblasts, CellTiter-Glo (AID 1508586).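 Further: z relative to plate mean and SD of compound and empty wells.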 The note with it: MELAS cybrid survival, CellTiter-Glo 48 h, stronger effect = higher value. (In general: In ATP-based viability assays light output follows the ATP content of the culture.)
In the case of `COc1ccc(Nc2ncc(-c3ccccc3)o2)cc1OC`, the z-score was 1.52 (inactive).

With `Fc1ccc(-c2nc3n(c2-c2ccncc2)CCS3)cc1`, the z-score was 1.07 (inactive).

On to `CCn1c(-c2nonc2N)nc2cnc(Oc3cccc(NC(=O)c4ccc(OCCN5CCOCC5)cc4)c3)cc21`, for which the z-score is -0.727 (inactive).

For `Cc1ccc(O)cc1Nc1ccnc2ccc(S(C)(=O)=O)cc12`, the z-score was -0.116.

As for `CN(C)c1cc2c(Nc3ccc4c(cnn4Cc4ccccc4)c3)ncnc2cn1`, the z-score is -0.0495 (inactive).

Turning to `Cc1ccc2c(-c3ccnc(Nc4ccc5c(c4)OCCO5)n3)c(-c3ccc(C(F)(F)F)cc3)nn2n1`, the z-score is -0.379 (inactive).

On to `Cc1ccc(NC(=O)c2ccoc2)cc1-c1ccc(C(=O)NCC2CC2)cc1`, for which the z-score was -1.06 (inactive).

On to `O=C(Nc1n[nH]c2cc(-c3cc(F)ccc3F)ccc12)C1CC1`, for which the z-score is -0.186 (inactive).

Turning to `NC(=O)c1ccc(-c2nc(-c3ccc4c(c3)OCO4)c(-c3ccccn3)[nH]2)cc1`, the z-score was -0.87 (inactive) and -0.497 (inactive).

With `CN(C)c1cc2c(Nc3ccc4nc(Cc5ccccc5)[nH]c4c3)ncnc2cn1`, the z-score was 0.173 (inactive).

For `Cc1ccc(C(=O)NC2CCC2)cc1-c1ccc(C(=O)NCC2CC2)cc1`, the z-score is -0.173 (inactive).

With `CCNC(=O)O[C@H]1CN[C@H](C#Cc2cc3ncnc(Nc4ccc(OCc5cccc(F)c5)c(Cl)c4)c3s2)C1`, the z-score is 0.000408 (inactive).

As to `COc1cc2ncn(-c3cc(O[C@H](C)c4ccccc4Cl)c(C(N)=O)s3)c2cc1OC`, the z-score was -1.03.

As to `Clc1ccc(CNc2nccc(-c3cnn4ncccc34)n2)cc1`, the z-score is 0.484 (inactive).

Consider `CCc1cccc(NC(=O)Nc2ccc(Oc3ccc4nc(NC(=O)OC)[nH]c4c3)cc2)c1`, for which the z-score is -0.411 (inactive).

As to `COc1cc2ncn(-c3cc(OCc4ccccc4S(C)(=O)=O)c(C#N)s3)c2cc1OC`, the z-score is 0.713 (inactive).

Consider `Cn1cc(/C=C2\C(=O)Nc3cccnc32)c2ccccc21`, for which the z-score was 0.351 (inactive).

On to `COc1cc(N2CCN(C(C)C)CC2)ccc1Nc1nc(Nc2ccc(F)cc2C(N)=O)c2cc[nH]c2n1`, for which the z-score is 2.96 (active).

With `NC(=O)c1ccc2c(-c3ccnc(NCCCO)n3)c(-c3ccc(F)cc3)nn2c1`, the z-score is -0.11 (inactive).

Take `Fc1ccc(-c2ncn(C3CCNCC3)c2-c2ccnc(Oc3ccc4c(c3)OCO4)n2)cc1`: the z-score is -0.249 (inactive).

Take `Fc1cccc(COc2ccc(Nc3ncnc4sc(-c5ccco5)cc34)cc2Cl)c1`: the z-score was -0.906 (inactive).

`Cc1ccc(O)cc1Nc1ccnc2cc(-c3ccccn3)ccc12` showed a z-score of -0.612.

On to `COc1ccc(-c2coc3ncnc(N)c23)cc1`, for which the z-score is -0.507 (inactive).

With `N#Cc1c(NC(=O)c2ccccc2F)sc2c1CCCC2`, the z-score is 0.104 (inactive) and 0.195 (inactive).

Turning to `COc1ccc(-c2oc3ncnc(N)c3c2-c2ccc(NC(=O)Nc3cc(C(F)(F)F)ccc3F)cc2)cc1`, the z-score was -1.1 (inactive).

As for `CN(C)CCOc1ccc(-c2nc(-c3ccc4c(c3)CC/C4=N\O)c(-c3ccncc3)[nH]2)cc1`, the z-score was 0.717.

Consider `COc1ccc(COc2ccc(Cc3cnc(N)nc3N)cc2OC)cc1`, for which the z-score was -0.29 (inactive) and -0.397 (inactive).

With `CS(=O)(=O)Nc1ccc(-c2ccc3c(NC(=O)C4CC4)n[nH]c3c2)cc1`, the z-score was 0.24 (inactive).

Consider `Cn1cc(C2=C(c3cn(CCCSC(=N)N)c4ccccc34)C(=O)NC2=O)c2ccccc21`, for which the z-score is 3.84 (active).

For the compound `Fc1ccc(-c2c(-c3ccncc3)nc3n2CCS3)cc1`, the z-score is -0.499 (inactive).

`Cc1cc(O)cc(C)c1/C=C/c1cncc(C(=O)N(C)C)c1`: the z-score is -0.281 (inactive).

As for `CS(=O)(=O)CCNCc1nc(-c2ccc3ncnc(Nc4ccc(F)c(Cl)c4)c3c2)cs1`, the z-score was 0.0696 (inactive).

Consider `Nc1ncnc2occ(-c3ccc(NC(=O)Nc4cc(C(F)(F)F)ccc4F)cc3)c12`, for which the z-score was 0.841 (inactive) and 3.25 (active).

In the case of `Nc1nccc(-c2c(-c3ccc(F)cc3)ncn2C2CCNCC2)n1`, the z-score is -0.885 (inactive) and -0.815 (inactive).
